Laboratory results taken from the supplement of paper PMC6555819.

These sequences were tested on VDR:RXRa (NR concentration 270 nM, RXRa partner concentration 90 nM) (assay: PBM binding z-score (relative to random genomic background probes); higher = stronger binding; sequences stand for … in GC…GCGATTGACAGCGTAGAATGAAGG).
Experimental: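 Protein-binding microarray (Agilent 4x180K custom design, double-stranded 60-nt probes: 5' GC cap, 34-nt variable region, 24-nt constant primer region; full probe sequence given). Purified or IVT nuclear receptor:RXRα heterodimers (3:1 NR:RXRα, mostly 270:90 nM) or homodimers were incubated for 1 h in PBS with 2% milk and no ligand, then detected with Alexa488 antibodies. Fluorescence from o1-orientation probes (~5 replicates averaged) was converted to z-scores against 500 random hg19 background probes. Variable regions are seed direct-repeat (DR0–DR5) sites, all their single-nucleotide variants and half-site ablations.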

Sequence	PBM binding z-score
GCTTGTAGCTCAAGGTTAAGAAAGACTAAGCTAA	-0.0239
GATACAGGGTCAAGACCAGAGTACGCGTATTGAT	4.33
GCTAGTTGGTCAGTAAAAGGTCACACACCGGTCG	3.89
TAGCCTAGGTCATTCCGGGGCCAGTATAGAAAGC	2.94
GCTGCTGGGTCAGGTTGGTCAGCTAACGGGTACG	0.554
AGAACGAGGGCAAGCTGAGTTGATAGCAGAGTAG	1.37
TCAATGAGGTTAAAGATCAGGGAACGTGGCGTCG	2.04
CTCGAAAGGTCGGTTGAAGTGAGTATACGGATAA	1.23
CCTCGGGGGACAGAAGGTCAGAGCTGTCCGCTTT	2.3
AGAATGATGTTATACGTAGATCAGGGAAGAAAGT	-0.209
TCTATTAGTTGATTAGGGCAACTGAAACAGCGGA	0.717
TCTATTAGTTGAAGTGCAACCGACGAGTCCGTTT	1.22
ACAGACAGGTGACGAAGGTAACTCAGGCTATCAT	0.352
CCAGACAGGTGAGAAGGTAAGTCAGCCTCGATTA	-0.106
CCTTACGGTTCAAGGTTATAGCACGGGTGGTACG	2.72
TCTAGCAGGCCAGAGGGTCACTCACGAGGTACGG	1.33
CCAGACAGATGAGAAGGTAACTCAGCCTCGATTA	0.0435
TCTTGTAGATCAACAGGAGATTAAGAAAGATCGA	0.136
CCGAGGAGGTTATGGGGCATTCAGGCAACGGTGA	0.925
CGAGCTAGGTCAAGGACAGTGAATCTCCGCACGC	0.904

Sequence	PBM binding z-score
TTACCAAGGTGAAGGTCGTTGATCCCTCTGTAGA	1.24
GGAACGAGAGCATTCGAGTTGATAGCATGGCGAT	-0.115
AGTATGAGGTTACCAAAGATCAGGGAAACGCTTG	1.41
GGAACCAGGGCAAGTTGATAGCAGAGTTTGATGG	0.319
AGAACGAGGGCACGCTGAGTTGATGGCAGAGTAG	1.86
CCGACTGGGCCACGAAAGGTCATTGATTCAGTGA	4.05
ATCTCTAGGTAAAGATAGTTCTGTGAATGCAAAT	0.285
ATATGTAGTTTACATCCGGGTCATTCAGGCTATG	3.49
AGTACAGGGTCACTAGGCCAGAGTAGGTACGAAT	3.83
TCTATTAGTTGAAGGTCAACCGACGAGTCCGTTT	3.85
CCTGCTAGGTCGTGGTCAGCTAATCTACAGTATG	-0.0552
TCTTGTAGATAAGCAGGTTAAGAAAGCTGGCCAA	0.177
CGAACGAGGGCATGAGCTGATAGCAAATGCCGAT	0.355
GGAACGAGGGCATTCTAGTTGATAGCATGGCGAT	1.81
TCTTGTAGATCAACAGGTGGTTAAGAAAGATCGA	0.266
AGAATGAGGTTACCAAAGATCAGCGAAACGCTTG	1.33
CCTACCGGGCCATCAGGTCATTGATATCAACGTT	1.83
ACTAGCAGGCCAAGGGTCAGTCAAGATTAGTCCG	1.12
TAGCCTAGGTCATGCGGGGCAGTATAGTGTCGGC	4.22
TAGCCTAGGTCATTCAGGGGCCAGTTTAGAAAGC	3.16
